In the library only some 3.3% were active in any assay of this set; here they are far more common.
USP1 inh: inhibitors of human USP1/UAF1 deubiquitinase; recombinant USP1/UAF1, Ub-Rhodamine cleavage fluorescence; 390,000 compounds, 0.23% hits; Potency, µM (highest dose often 57.1 µM), without a hit: at the highest dose activity change, negative = inhibition, actives largely listed as inhibitors; O94782; note: potency is the fitted concentration of half-maximal effect; nearly all actives have a fitted effect of over 60% in size
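In this screen, compounds sit with the deubiquitinase complex (1nM) for 15 min at room temperature before Ub-Rho is added at 150nM final. Fluorescence rise is then followed for 6 reads every 60 seconds.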
PI5P4Ka inh: blocks human PI5P4K alpha kinase activity; P48426; PI5P4Kalpha enzyme, ADP-Glo luminescence, 60 min; stronger effect = lower value; max response, %; 330,000 compounds, 1.2% hits; AID 652105; active = max response of -50% or lower; inconclusive = between -30% and -50%; inactive = -30% or higher; note: value at the top dose of about 77 µM
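Quantitative HTS of the MLSMR library against PI5P4Kalpha with substrate. ATP added last at 5 microM final; room temperature, 60 minutes. Remaining ATP depleted, ADP converted and read as luminescence.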
USP2a block: USP2a (human) protease inhibition. O75604. USP2 core, Ub-CHOP2 coupled fluorogenic reporter, 485/531. Potency, µM (series often up to 38.3 µM), for inactives: at the top dose activity change, negative = inhibition, hits mostly inhibitors. 330,000 compounds, 0.01% hits. AID 463254;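 note: potency is the fitted concentration of half-maximal effect; plate controls were DMSO wells for no effect and full inhibition by NEM control for full effect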
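USP2 core (10nM final) preincubated 30min RT with compound in 20mM Tris-HCl pH 8.0, 2mM CaCl2, 2mM beta-mercaptoethanol, 0.05% CHAPS; 25nM Ub-CHOP2 plus 25nM reporter substrate added, fluorescence (Ex485/Em531) read after 60min.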
PLK1 PBD block: inhibitors of human PLK1 polo-box domain binding; P53350; Plk1 PBD binding of FITC phosphopeptide, fluorescence polarization; Potency, µM, for inactives: max response, negative = inhibition, usual class: inhibitors; 360,000 compounds, 2.8% hits; note: potency is the fitted concentration of half-maximal effect; series mostly up to about 57 µM; nearly all actives have a fitted effect of over 65% in size
WRN inhibitor: WRN helicase (human) inhibition; Q14191; WRN helicase unwinding, fluorescent forked duplex, kinetic; Potency, µM (top dose mostly 114 µM), inactives show top-dose activity change, negative = inhibition, most hits filed as inhibitors; 360,000 compounds, 0.46% hits; AID 651768; note: potency is the fitted concentration of half-maximal effect; nearly all actives have a fitted effect of over 55% in size
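WRN at 20 nM final preincubated with compound 15 min at room temperature; reaction started with 100 nM fluorophore/quencher forked duplex oligonucleotide and 2 mM ATP final. Unwinding followed kinetically by red fluorescence (ex 525, em 598 nm).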
TbPYK inh: Trypanosoma brucei pyruvate kinase inhibition, cherry-pick confirmation | shares compounds with PLK1 PBD block | 890 compounds, 67% hits | Potency, µM (titrated, usually from 76.9 µM), without a hit: at the highest dose activity change, negative = inhibition, actives largely listed as inhibitors | AID 720569 | recombinant TbPYK, Kinase-Glo ATP luminescence; note: potency is the fitted concentration of half-maximal effect; nearly all actives have a fitted effect of over 70% in size
TbPYK ADP-Glo: TbPYK inhibition, orthogonal confirmation. shares compounds with PLK1 PBD block. recombinant TbPYK, ADP-Glo luminescence, 60 min. Potency, µM (top dose mostly 76.9 µM), for the others: at the top dose activity change, negative = inhibition, hits mostly inhibitors. 890 compounds, 62% hits. AID 720584; note: potency is the fitted concentration of half-maximal effect; nearly all actives have a fitted effect of over 75% in size
Active calls of the source: *; ? = inconclusive; . = no result given; [ ] = dose if it differs, or a comment. Unless noted, calls come from the whole dose curve; as a rule, active = well fitted curve in the direction sought with a large enough effect; inconclusive = small, poorly fitted or top-dose-only effect, or another doubt; inactive = no such curve, though single readings can be large; an effect the other way counts as inactive or inconclusive. Unless noted, % is set by controls: 0 for no effect and ±100 for the full control effect.

SMILES | USP1 inh | PI5P4Ka inh | USP2a block | PLK1 PBD block | WRN inhibitor | TbPYK inh | TbPYK ADP-Glo
S=c1[nH]nc(-c2ccn[nH]2)n1-c1ccccc1Cl | -5% | 2 | 7% | ? | -5% | . | .
Cc1nn(Cc2ccccc2)c(C)c1C=C1C(=O)NC(=S)NC1=O | -3% | -57* | 0% | 15µM* | ? | 6.3µM* | ?
O=C(NCCN1CCC2(CC1)C(=O)NCN2c1cccc(F)c1)c1ccc2ccccc2c1 | . | 1 | . | 4% | 14% | . | .
CCOC(=O)[C@]12Cc3ccccc3[C@H]1N(C(C)C)C(=O)c1ccccc12 | . | -1 | . | ? | 4% | 22µM* | 32µM*
Cc1cc(/C=C2\C(=O)NC(=O)N(c3ccc(F)cc3)C2=O)c(C)n1-c1ccc(C(=O)O)cc1 | -8% | ? | 1% | ? | -13%[11.6 µM] | . | .
O=C1NC(=O)C(=Cc2ccc3c(c2)OCO3)C(=O)N1 | . | . | 0% | . | . | . | .
O=C1NC(=O)C(=Cc2coc3ccc(O)cc3c2=O)C(=O)N1 | -13% | -73* | 1% | 27µM* | -14% | 14µM* | ?
COc1cc(/C=C/[N+](=O)[O-])ccc1OC(=O)c1cccnc1 | -24% | -3 | -1% | 3.4µM* | 6% | 7.1µM* | 16µM*
CCOP(=O)(C1=C(O)C(=O)C(C(C)(C)C)=CC1=O)c1ccccc1 (configuration not stated) | ? | -17 | 2% | ? | ? | ? | ?
O=C1NC(=S)NC(=O)C1Cc1ccccc1O | -8% | -25 | . | -1% | -6% | . | .
C[C@]12CC[C@@H]3c4cc(O)c(O)cc4CC[C@H]3[C@@H]1CC[C@@H]2O | -9% | -62* | 1% | 21µM* | -6% | 2.2µM* | 3.5µM*
C[C@]12CC[C@@H]3c4ccc(O)c(O)c4CC[C@H]3[C@@H]1CC[C@@H]2O | ? | -74* | -12% | ? | 0% | 10µM* | 10µM*
O=c1c2ccccc2[se]n1-c1ccccc1 | -4% | -91* | 3% | 3µM* | -17%[11.6 µM] | 8.9µM* | 6.3µM*
O=C1NC(=O)C(=Cc2cc(Cl)ccc2OCc2ccc(C(=O)O)cc2)C(=O)N1 | -19% | -71* | -1% | 7.5µM* | -9% | 25µM* | 32µM*
Cc1ccc(-n2c(/C=C/c3ccccc3)nc3ccccc3c2=O)cc1Cl | 14% | . | . | . | . | . | .
Cc1c(Cl)cccc1NC(=O)CN1C(=O)C(C)N=C(c2ccccc2)c2ccccc21 (configuration not stated) | -21% | . | . | . | . | . | .
Cc1ccc2c(c1)=NC(=O)/C(=C/c1c(O)[nH]c(=O)[nH]c1=O)C=2 | -17% | ? | -13% | 15µM* | -2% | 25µM* | 22µM*
CCN1C(=O)/C(=C/c2ccc3c(c2)CCN3CCCCl)C(=O)NC1=S | -19% | -73* | 1% | 1.5µM* | -32%[11.6 µM] | ? | ?
COc1cc(/C=C2\C(=O)NC(=O)N(c3ccccc3)C2=O)cc(OC)c1O | -4% | . | 0% | ? | -29% | . | .
NC1CCc2cc(O)c(O)cc2C1 (configuration not stated) | -12% | -24 | 2% | 1% | -7% | -95% | 28µM*
CN(C)S(=O)(=O)c1cc(NC(=O)C[N+]23CCN(CC2)CC3)ccc1Cl | -17% | 4 | 3% | -5% | -21%[57.1 µM] | . | .
COc1cc(C(=O)O)cc(OC)c1OC | -19% | 3 | . | -1% | 13% | . | .
O=C(CCn1c(=O)oc2ccccc21)N1CCC2(CC1)OCCO2 | 1% | . | -5% | -6% | 6% | 3% | -8%
CCOc1ccc2nc(NC(=O)c3cccn(Cc4ccccc4)c3=O)sc2c1 | -23% | . | . | . | . | . | .
Cc1cc(N2CCCC2)ccc1C=C(C#N)C#N | -23% | -1 | 0% | ? | ? | . | .
SMILES | USP1 inh | PI5P4Ka inh | USP2a block | PLK1 PBD block | WRN inhibitor | TbPYK inh | TbPYK ADP-Glo
CCOC(=O)c1ccc(NC(=O)c2cccn(Cc3ccccc3F)c2=O)cc1 | -26% | . | . | . | . | . | .
CCN(CC)c1ccc(N=Cc2c(O)n(Cc3ccco3)c(=O)[nH]c2=O)cc1 | ? | 1 | 3% | 54% | 0% | . | .
Cn1c(=O)n(C)c2cc(CNCCc3ccc(F)cc3)ccc21 | 12% | . | . | . | . | . | .
O=c1[nH]c(=S)n(Cc2ccco2)c(O)c1C=NCc1cccs1 | 3% | -69* | ? | -26% | ? | ? | -29%
O=C(O)CCn1cc(C=C2C(=O)NC(=O)NC2=O)c(-c2cc3ccccc3oc2=O)n1 | -25% | -24 | 10% | 15µM* | -30% | 11µM* | 32µM*
COC(=O)C1(F)C(=O)NC(=O)NC1O (configuration not stated) | . | 8 | . | . | -2% | . | .
Cc1cc(N2CCCCC2)ccc1C=C1C(=O)N(C)C(=S)N(C)C1=O | -5% | -60* | -1% | 3.4µM* | -36%[57.1 µM] | 20µM* | ?
Cc1ccnc(NS(=O)(=O)c2ccc(N=Cc3c(O)n(C)c(=O)n(C)c3=O)cc2)n1 | -13% | -6 | 7% | -1% | -6% | . | .
Cc1ccc(N2C(=O)NC(=O)/C(=C/c3ccc(-c4ccc(C(=O)O)c(Cl)c4)o3)C2=O)cc1 | -19% | ? | 6% | 1.3µM* | ? | 7.1µM* | 14µM*
COc1ccc(Cl)cc1NC(=O)CN1C(=O)CN=C(c2ccccc2)c2cc(Cl)ccc21 | -19% | . | . | . | . | . | .
Cc1ccc(-c2nc(CN3C(=O)CN=C(c4ccccc4Cl)c4cc(Cl)ccc43)c(C)o2)cc1 | -31% | . | . | . | . | . | .
CN1C(=O)NC(=O)/C(=C\C=C\c2ccccc2[N+](=O)[O-])C1=O | -4% | ? | 0% | 1.2µM* | -1% | 16µM* | 32µM*
CCN(CC)c1ccc(NC(=O)c2cccc(C)c2)cc1S(=O)(=O)Nc1ccccc1OC | -16% | ? | -6% | 3µM* | ? | ? | ?
O=c1oc(-c2cccc(C(F)(F)F)c2)nn1-c1ccc(C(F)(F)F)cn1 | ? | 0 | -1% | 2% | 1% | . | .
O=c1[nH]c(=O)n(CCc2ccccc2)c(O)c1C=NC1CC1 | -13% | 0 | 0% | 2% | 15% | . | .
O=C(N/N=C/c1c(O)n(-c2ccccc2)c(=O)[nH]c1=O)c1ccncc1 | -17% | -27 | -1% | -3% | -34% | . | .
